Test results from PubChem BioAssay (Tox21).
Records with an inconclusive call do not appear. Calls of active or inactive are those of the source. Unless noted, calls follow the shape of the dose curve; as a rule, active = well fitted curve in the direction sought with a large enough effect in the repeat runs; inconclusive = weak or mixed curves; inactive = no such curve, though single readings can be large; an effect the other way counts as inactive or inconclusive.

What was measured:
[1] = qHTS assay to identify small molecule agonists of the estrogen receptor alpha (ER-alpha) signaling pathway in the presence of an antagonist - cell viability counter screen (AID 1259386);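 also: cells exposed to compounds for 22 h at 37 °C before the viability read; nearly all actives have a fitted effect of over 30% in size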; also: potency is read from the fitted curve at half-maximal effect
Summary of the method: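 Read-out: CellTiter-Fluor fluorescence after 1hr reagent incubation, measured in the same wells as the luciferase readout. VM7Luc4E2 cells were exposed to 15 compound concentrations with 10.0nM ICI-182,780 for 22hr at 37C.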

[2] = target: Progesterone receptor (Homo sapiens) (UniProt P06401); experiment: qHTS assay to identify small molecule agonists of the progesterone receptor (PR) signaling pathway (AID 1346784; calls by dose curve; also: nearly all actives have a fitted effect of over 30% in size; also: potency is read from the fitted curve at half-maximal effect)
Chain of Progesterone receptor (Homo sapiens) (P06401 whole entry, looked up): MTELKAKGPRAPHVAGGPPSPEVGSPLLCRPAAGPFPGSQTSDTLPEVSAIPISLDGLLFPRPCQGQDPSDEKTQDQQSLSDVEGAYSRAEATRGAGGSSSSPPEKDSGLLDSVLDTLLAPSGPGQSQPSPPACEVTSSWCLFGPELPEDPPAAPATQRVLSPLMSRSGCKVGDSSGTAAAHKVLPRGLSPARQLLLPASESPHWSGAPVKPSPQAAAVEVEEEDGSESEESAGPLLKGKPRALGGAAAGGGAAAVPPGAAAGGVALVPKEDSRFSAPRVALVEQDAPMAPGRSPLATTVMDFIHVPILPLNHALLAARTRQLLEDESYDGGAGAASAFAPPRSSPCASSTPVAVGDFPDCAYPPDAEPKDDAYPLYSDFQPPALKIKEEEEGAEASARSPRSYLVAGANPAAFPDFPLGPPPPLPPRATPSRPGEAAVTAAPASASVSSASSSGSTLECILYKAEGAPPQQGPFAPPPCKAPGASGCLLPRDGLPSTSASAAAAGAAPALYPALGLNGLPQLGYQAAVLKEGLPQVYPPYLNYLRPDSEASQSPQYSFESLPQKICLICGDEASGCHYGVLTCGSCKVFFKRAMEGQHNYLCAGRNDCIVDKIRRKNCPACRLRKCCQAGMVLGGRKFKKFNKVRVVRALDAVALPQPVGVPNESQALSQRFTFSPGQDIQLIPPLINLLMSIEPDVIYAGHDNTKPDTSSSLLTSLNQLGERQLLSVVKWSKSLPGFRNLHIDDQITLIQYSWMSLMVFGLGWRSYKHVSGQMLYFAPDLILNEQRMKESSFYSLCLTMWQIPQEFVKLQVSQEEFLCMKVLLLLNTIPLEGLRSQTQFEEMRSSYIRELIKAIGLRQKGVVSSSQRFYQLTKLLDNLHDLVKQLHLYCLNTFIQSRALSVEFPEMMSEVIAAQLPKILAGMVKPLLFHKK
Summary of the method: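 Reporter assay, GripTite PR-UAS-bla HEK 293T cells: 16 hr exposure to DMSO-dissolved compounds at 37C, 5% CO2, in steroid-depleted (2% charcoal-stripped FBS) medium; beta-lactamase measured by FRET fluorescence.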

[3] = target: Progesterone receptor (Homo sapiens) (UniProt P06401); experiment: qHTS assay to identify small molecule antagonists of the progesterone receptor (PR) signaling pathway (AID 1346795; active = well fitted inhibition curve with a large enough effect in the signal ratio in the repeat runs, not every such curve was filed as active; the % refers to the signal ratio; also: potency is read from the fitted curve at half-maximal effect)
Summary of the method: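 Stimulus R5020 at 1 nM final; cells HEK293T PR-UAS-bla; medium with 2% charcoal-stripped FBS; compound exposure 16 hr at 37C, 5% CO2; detection by FRET beta-lactamase substrate, 2 hr, room temperature.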

[4] = qHTS assay to identify small molecule antagonists of the progesterone receptor (PR) signaling pathway - cell viability counter screen (AID 1346798); also: series mostly up to about 92 µM; nearly all actives have a fitted effect of over 50% in size
Summary of the method: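 In the same plates used for the beta-lactamase readout, cell viability of compound- and R5020-treated PR-UAS-bla HEK293T cells (16 hr, 37C) was assessed by CellTiter-Glo luminescence.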

[5] = qHTS assay to identify small molecule agonists of the progesterone receptor (PR) signaling pathway - cell viability counter screen (AID 1346799; calls by dose curve; also: nearly all actives have a fitted effect of over 45% in size; also: potency is read from the fitted curve at half-maximal effect)
Summary of the method: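 Multiplexed viability read: CellTiter-Glo luminescence, 30 min RT, following LiveBLAzer FRET measurement on PR-UAS-bla HEK293T cells exposed to compounds 16 hr.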

[6] = qHTS assay to identify small molecule antagonists of the TGF-beta/Smad signaling pathway - cell viability counter screen (AID 1346824); also: nearly all actives have a fitted effect of over 50% in size
Summary of the method: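 SBE-bla HEK 293T cells, incubated overnight, then compound plus 0.25 ng/mL TGF-beta1 (stock added) for 5 hr at 37 C. Viability was read in the same wells by CellTiter-Glo luminescence after 30 min at room temperature.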

[7] = qHTS assay to identify small molecule agonists of the TGF-beta/Smad signaling pathway - cell viability counter screen (AID 1346829); also: top concentration of the series differs between compounds; nearly all actives have a fitted effect of over 45% in size
Summary of the method: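 After overnight seating at 37 C and 5% CO2, reporter cells got compounds for 5 hr and FRET substrate for 2 hr; cell viability then came from CellTiter-Glo luminescence.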

[8] = qHTS assay to identify small molecule agonists of the TGF-beta/Smad signaling pathway (AID 1346859; active = well fitted activation curve with a large enough effect in the signal ratio in the repeat runs, not every such curve was filed as active; the % refers to the signal ratio; also: series mostly up to about 77 µM)
Summary of the method: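 Screening used HEK 293T SBE-bla cells at 4,000/well. Test agents: 5 hr, 37 C. Detection: FRET substrate, 2 hr RT, then excitation 405 nm with emissions at 460 and 530 nm.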

[9] = Human pregnane X receptor (PXR) small molecule agonists, qHTS cell viability counter screen (AID 1346977); also: nearly all actives have a fitted effect of over 50% in size; also: potency is read from the fitted curve at half-maximal effect
Summary of the method: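 In each well, the PXR reporter HepG2 line was checked for viability: CellTiter-Fluor reagent added 23hr post-dosing, fluorescence read after 1hr incubation at 37C.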

[10] = Caspase-3/7 induction in HepG2 cells by small molecules, qHTS assay (AID 1346978); also: nearly all actives have a fitted effect of over 15% in size
Summary of the method: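 Wild-type HepG2 cells, 2,000/well, settled 5 hr at 37 C and 5% CO2, then compound-treated for 17 hr; caspase-3/7 activity read by luminescent Caspase-Glo 3/7 after 30 min at room temperature.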

[11] = Caspase-3/7 induction in CHO-K1 cells by small molecules, qHTS cell viability counter screen (AID 1346979); also: nearly all actives have a fitted effect of over 35% in size; also: potency is read from the fitted curve at half-maximal effect
Summary of the method: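 Following a 5hr settling period, CHO-K1 cells at 1,500 per well received DMSO-dissolved compounds. Cell viability was quantified 16hr later by CellTiter-Fluor fluorescence, measured after 1hr with reagent at 37C.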

[12] = Caspase-3/7 induction in CHO-K1 cells by small molecules, qHTS assay (AID 1346980); also: nearly all actives have a fitted effect of over 15% in size
Summary of the method: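 Wild-type CHO-K1 cells exposed to compounds for 17hr at 37 C, 5% CO2. Caspase-3/7 activity then measured by Caspase-Glo 3/7 luminescence after 30min at room temperature.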

[13] = Caspase-3/7 induction in HepG2 cells by small molecules, qHTS cell viability counter screen (AID 1346981); also: series mostly up to about 92 µM; nearly all actives have a fitted effect of over 30% in size
Summary of the method: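 Fluorescence read-out of live-cell protease activity (CellTiter-Fluor) after 1 hr with reagent. This was measured in the same wells as the caspase-3/7 luminescence, on HepG2 cells exposed to DMSO-dissolved compounds for 16 hr at 37 C.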

[14] = target: Cytochrome P450 2D6 (Homo sapiens) (UniProt P10635); experiment: Cytochrome P450 Family 2 Subfamily D Member 6 (CYP2D6) small molecule antagonists: luciferase reporter qHTS assay (AID 1671196); also: nearly all actives have a fitted effect of over 50% in size; also: potency is read from the fitted curve at half-maximal effect
Chain of Cytochrome P450 2D6 (Homo sapiens) (P10635 whole entry, looked up): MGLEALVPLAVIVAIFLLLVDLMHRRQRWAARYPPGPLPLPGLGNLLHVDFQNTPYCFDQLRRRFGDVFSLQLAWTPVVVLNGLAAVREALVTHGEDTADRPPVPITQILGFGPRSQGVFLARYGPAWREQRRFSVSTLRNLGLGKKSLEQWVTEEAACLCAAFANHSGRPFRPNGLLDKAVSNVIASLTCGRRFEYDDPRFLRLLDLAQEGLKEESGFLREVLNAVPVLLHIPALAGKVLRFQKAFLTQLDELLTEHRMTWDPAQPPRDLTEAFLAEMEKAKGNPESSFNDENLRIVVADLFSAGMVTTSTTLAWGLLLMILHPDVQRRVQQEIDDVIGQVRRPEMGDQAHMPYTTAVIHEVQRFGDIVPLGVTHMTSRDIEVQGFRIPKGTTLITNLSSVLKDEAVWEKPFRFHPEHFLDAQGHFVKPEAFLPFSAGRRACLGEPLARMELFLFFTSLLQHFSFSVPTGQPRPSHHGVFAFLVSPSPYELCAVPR
Summary of the method: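 Luminogenic proluciferin substrate, CYP2D6 enzyme; 10 min RT preincubation with compound, NADPH regeneration system added, 1 h RT. Stop/detection reagent, 20 min RT, luminescence read (RLU). Signal proportional to CYP activity.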

[15] = target: Thyrotropin-releasing hormone receptor (Homo sapiens) (UniProt P34981); experiment: qHTS assay to identify small molecule antagonists of the thyrotropin-releasing hormone receptor (TRHR) signaling pathway (AID 1346877; active = well fitted inhibition curve with a large enough effect in the repeat runs, not every such curve was filed as active; also: series mostly up to about 51 µM)
Chain of Thyrotropin-releasing hormone receptor (Homo sapiens) (P34981 whole entry, looked up): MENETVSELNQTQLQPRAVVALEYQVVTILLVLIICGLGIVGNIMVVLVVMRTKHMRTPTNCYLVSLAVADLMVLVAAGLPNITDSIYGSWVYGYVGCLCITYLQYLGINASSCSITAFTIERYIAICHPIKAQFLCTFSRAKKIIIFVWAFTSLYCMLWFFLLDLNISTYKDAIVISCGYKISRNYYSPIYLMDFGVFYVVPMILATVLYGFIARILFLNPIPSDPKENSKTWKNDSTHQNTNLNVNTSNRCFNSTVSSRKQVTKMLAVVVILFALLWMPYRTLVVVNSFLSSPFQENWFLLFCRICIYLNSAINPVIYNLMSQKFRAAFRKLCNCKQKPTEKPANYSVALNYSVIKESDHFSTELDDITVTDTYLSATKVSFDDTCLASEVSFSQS
Summary of the method: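 HEK293/TRHR cells, 18 h, 37 °C; Ca2+ dye 2 h; cpd 5 min RT; TRH 1 nM final; fluorescence read 3 min, 1 s intervals; 15 concs, triplicate.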

[16] = target: Thyrotropin-releasing hormone receptor (Homo sapiens) (UniProt P34981); experiment: qHTS assay to identify small molecule agonists of the thyrotropin-releasing hormone receptor (TRHR) signaling pathway (AID 1346891; calls by dose curve; also: series mostly up to about 58 µM)
Summary of the method: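 Readout was intracellular calcium fluorescence in TRHR-Hek293 cells. Cells were incubated 18 h, dye-loaded 2 h at 37 °C, and treated with compound in agonist mode.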

[17] = target: Nuclear receptor subfamily 1 group I member 2 (Rattus norvegicus) (UniProt Q9R1A7); experiment: Rat pregnane X receptor (rPXR) activation by small molecules, qHTS assay (AID 1346983); conditions: rPXR luciferase reporter cells, One-Glo luminescence, 24 h; max activation: stronger effect = higher value; also: nearly all actives have a fitted effect of over 20% in size; also: potency is read from the fitted curve at half-maximal effect
Chain of Nuclear receptor subfamily 1 group I member 2 (Rattus norvegicus) (Q9R1A7 whole entry, looked up): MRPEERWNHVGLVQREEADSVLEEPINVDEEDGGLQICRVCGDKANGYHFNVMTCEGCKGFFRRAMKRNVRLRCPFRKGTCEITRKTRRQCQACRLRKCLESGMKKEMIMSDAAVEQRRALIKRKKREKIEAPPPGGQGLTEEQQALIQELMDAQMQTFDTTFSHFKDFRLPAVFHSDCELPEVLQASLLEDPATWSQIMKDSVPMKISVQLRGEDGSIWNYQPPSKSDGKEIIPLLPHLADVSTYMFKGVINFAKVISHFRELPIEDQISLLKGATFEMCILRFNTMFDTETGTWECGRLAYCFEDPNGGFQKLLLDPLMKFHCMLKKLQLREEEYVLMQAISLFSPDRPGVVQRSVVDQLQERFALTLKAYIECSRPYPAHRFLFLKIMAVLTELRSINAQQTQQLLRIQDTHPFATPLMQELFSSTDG
Summary of the method: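 Cell-based rPXR activation assay: rPXR cells, 2,000 per well, rested 5hr at 37 C, then exposed to compounds in DMSO for 24 hr at 37 C. Luciferase activity read by One-Glo luminescence after 30 min at room temperature.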

[18] = target: Nuclear receptor subfamily 1 group I member 2 (Homo sapiens) (UniProt O75469); experiment: CYP3A4 induction through human pregnane X receptor (PXR) by small molecules, qHTS assay (AID 1346984); also: nearly all actives have a fitted effect of over 40% in size
Chain of Nuclear receptor subfamily 1 group I member 2 (Homo sapiens) (O75469 whole entry, looked up): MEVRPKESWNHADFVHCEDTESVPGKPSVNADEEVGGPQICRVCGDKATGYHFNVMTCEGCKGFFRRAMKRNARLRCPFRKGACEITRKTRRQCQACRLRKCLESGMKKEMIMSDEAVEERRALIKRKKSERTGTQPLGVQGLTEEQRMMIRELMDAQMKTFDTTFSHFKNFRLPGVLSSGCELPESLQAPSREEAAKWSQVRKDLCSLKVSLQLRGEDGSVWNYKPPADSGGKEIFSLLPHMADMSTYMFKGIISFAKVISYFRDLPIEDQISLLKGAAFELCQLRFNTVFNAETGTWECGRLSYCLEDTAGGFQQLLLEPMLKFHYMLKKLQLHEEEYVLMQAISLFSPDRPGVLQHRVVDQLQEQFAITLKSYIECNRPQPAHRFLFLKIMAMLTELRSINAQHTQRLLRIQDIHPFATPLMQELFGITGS
Summary of the method: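 HepG2-derived DPX-2 line carrying PXR plus a CYP3A4-promoter luciferase reporter; cells plated 5 hr, compound-exposed 24 hr at 37C. CYP3A4 activity probed with 3uM (final) Luciferin-IPA for 3hr, then luciferase read after One-Glo.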

[19] = target: Nuclear receptor subfamily 1 group I member 2 (Homo sapiens) (UniProt O75469); experiment: Human pregnane X receptor (PXR) small molecule agonists, qHTS assay (AID 1346982); also: nearly all actives have a fitted effect of over 35% in size; also: potency is read from the fitted curve at half-maximal effect
Summary of the method: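 HepG2 PXR-Luc reporter line, 5% charcoal-stripped FBS; 5 hr pre-incubation, compound (DMSO) 24 hr at 37 C/5% CO2; ONE-Glo 30 min RT; luminescence read-out.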

[20] = target: Nuclear receptor subfamily 1 group I member 2 (Homo sapiens) (UniProt O75469); experiment: Human pregnane X receptor (PXR) activation by small molecules, qHTS assay (AID 1346985); also: nearly all actives have a fitted effect of over 40% in size
Summary of the method: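 DPX-2 cells (HepG2 co-transfected with a PXR response element and a CYP3A4-promoter luciferase construct) were seeded at 2,000 per well, rested 5 hr at 37C, then exposed to DMSO-dissolved compounds for 24 hr. Activation was read as luciferase luminescence.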
% is scaled to controls: 0 for no effect and ±100 for the full control effect.

CC(=O)Nc1ccc(N)cc1
active: Potency [14] 40.5 µM
inactive: Potency [1] | Potency [2] | Potency [3] | Potency [4] | Potency [5] | outcome [6] | outcome [7] | outcome [8] | Potency [9] | Potency [10] | Potency [11] | outcome [12] | Potency [13]

O=C(/C=C/c1ccccc1)OCCCc1ccccc1
inactive: Potency [1] | Potency [2] | Potency [3] | Potency [5] | outcome [6] | outcome [7] | outcome [8] | Potency [9] | Potency [10] | Potency [11] | outcome [12] | Potency [13] | Potency [14]

CCc1nn(CCCN2CCN(c3cccc(Cl)c3)CC2)c(=O)n1CCOc1ccccc1
inactive: Potency [2] | outcome [6] | outcome [7] | outcome [15] | Potency [16] | Potency [10] | Potency [18]
active: Potency [1] 29.8 µM | Potency [3] 26.6 µM | Potency [9] 23.7 µM | Potency [11] 29.8 µM | Potency [17] 12.6 µM | Potency [14] 4.9 µM

C=CC(C)(O)CCCC(C)CCCC(C)CCCC(C)C (stereo not given)
inactive: Potency [1] | Potency [3] | Potency [4] | outcome [6] | outcome [8] | Potency [16] | Potency [9] | Potency [10] | Potency [11] | outcome [12]
active: Potency [2] 13.6 µM | Potency [19] 24.2 µM

O=S(=O)(c1ccccc1)c1ccc(Cl)cc1
active: Potency [3] 24.3 µM | Potency [19] 30.6 µM
inactive: Potency [1] | Potency [2] | Potency [4] | outcome [6] | outcome [15] | Potency [16] | Potency [9] | Potency [10] | Potency [11] | outcome [12] | Potency [13]

O=C(Nc1ccccc1)Nc1ccccc1
inactive: Potency [1] | Potency [2] | Potency [4] | Potency [5] | outcome [6] | outcome [7] | outcome [8] | outcome [15] | Potency [9] | Potency [10] | outcome [12]
active: Potency [19] 4.88 µM | Potency [14] 28.4 µM

CC(=O)Oc1ccc(C(=C2CCCCC2)c2ccc(OC(C)=O)cc2)cc1
inactive: Potency [1] | Potency [2] | Potency [5] | outcome [6] | outcome [7] | outcome [8] | Potency [9] | outcome [12] | Potency [13] | max activation [17] -2.09% | Potency [18] | Potency [20]
active: Potency [3] 13.3 µM | Potency [14] 15.5 µM

CC(C)(O)c1ccccc1CC[C@@H](SCC1(CC(=O)O)CC1)c1cccc(/C=C/c2ccc3ccc(Cl)cc3n2)c1
inactive: Potency [1] | Potency [2] | Potency [3] | Potency [4] | outcome [6] | outcome [8] | outcome [15] | Potency [16] | Potency [9] | Potency [10] | outcome [12] | Potency [13] | Potency [19] | Potency [18] | Potency [14]

CCC(C(=O)OCCOCCN(CC)CC)c1ccccc1 (stereo not given)
active: Potency [14] 13.8 µM
inactive: Potency [1] | Potency [2] | Potency [4] | Potency [5] | outcome [6] | outcome [7] | outcome [8] | outcome [15] | Potency [16] | Potency [9] | Potency [10] | Potency [11] | outcome [12] | Potency [13] | Potency [19] | max activation [17] -2.49% | Potency [18] | Potency [20]

CCC(C(=O)OCCN(CC)CC)c1ccccc1 (stereo not given)
inactive: Potency [1] | Potency [2] | Potency [3] | Potency [5] | outcome [6] | outcome [8] | outcome [15] | Potency [16] | Potency [9] | Potency [11] | outcome [12] | Potency [13] | Potency [19]
active: Potency [14] 3.09 µM

O=C(CS)OCCOC(=O)CS
inactive: Potency [1] | Potency [2] | Potency [3] | Potency [5] | outcome [6] | outcome [7] | outcome [8] | outcome [15] | Potency [16] | Potency [9] | Potency [10] | Potency [11] | outcome [12] | Potency [13] | Potency [19] | Potency [14]

CCCCCCCCCCCC[N+](C)(C)CC(=O)[O-]
inactive: Potency [1] | Potency [2] | Potency [3] | outcome [6] | outcome [7] | outcome [8] | outcome [15] | Potency [9] | Potency [10] | Potency [11] | outcome [12] | Potency [13] | Potency [19]
active: Potency [5] 21.7 µM

CCCCOC(=O)CCS
inactive: Potency [1] | Potency [2] | Potency [3] | Potency [5] | outcome [7] | Potency [9] | Potency [10] | Potency [11] | outcome [12] | Potency [13] | Potency [19]

NC(=O)Nc1ccc(Cl)c(Cl)c1
inactive: Potency [1] | Potency [2] | Potency [4] | Potency [5] | outcome [6] | outcome [7] | outcome [8] | outcome [15] | Potency [16] | Potency [9] | Potency [10] | Potency [11] | outcome [12]
active: Potency [19] 48.4 µM
